Test results taken from PubChem BioAssay AID1851 (National Center for Advancing Translational Sciences (NCATS), 2009).
Among all 16,000 compounds or so, about 5,100 (32%) were called active. About 25% were inconclusive and are not listed. Calls come from the whole dose curve; as a rule, active = well fitted curve in the direction sought with a large enough effect; inconclusive = small, poorly fitted or top-dose-only effect, or effect the other way; inactive = no such curve, though single readings can be large or run the other way. The list shows a part of the results.

Biological target: Cytochrome P450 3A4 (Homo sapiens) (UniProt P08684)
Test: Cytochrome panel assay with activity outcomes
Conditions: recombinant CYP, pro-luciferin dealkylation, luminescence, p450-cyp3a4; series mostly up to 57.1 µM
% is set by controls: 0 for no effect and ±100 for the full control effect.

Cytochrome P450 3A4 (Homo sapiens), sequence (P08684 whole entry, looked up): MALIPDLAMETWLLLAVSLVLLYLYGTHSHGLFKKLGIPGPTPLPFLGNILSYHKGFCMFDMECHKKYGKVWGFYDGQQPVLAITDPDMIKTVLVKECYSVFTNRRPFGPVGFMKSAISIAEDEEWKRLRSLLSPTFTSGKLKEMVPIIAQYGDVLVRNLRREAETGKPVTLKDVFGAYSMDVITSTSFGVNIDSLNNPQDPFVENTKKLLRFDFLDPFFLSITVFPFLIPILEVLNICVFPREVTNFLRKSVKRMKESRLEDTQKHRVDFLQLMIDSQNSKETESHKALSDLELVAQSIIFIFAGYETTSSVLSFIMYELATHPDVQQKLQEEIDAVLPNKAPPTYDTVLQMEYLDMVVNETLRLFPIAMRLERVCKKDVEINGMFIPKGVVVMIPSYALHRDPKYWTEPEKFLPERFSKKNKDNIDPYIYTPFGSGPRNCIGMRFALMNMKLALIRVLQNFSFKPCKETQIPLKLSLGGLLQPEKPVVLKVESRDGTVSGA

AC50, inactive:
CCc1ccc(N2C(=O)c3ccc4c5c(ccc(c35)C2=O)CC4)cc1, CCCCCCCCC[n+]1cccc2c3ccccc3ccc21, O=c1[nH]ncn2cccc12, CCOC(=O)CSC1=C(C#N)C(C)C2=C(CCCC2=O)N1 (configuration not stated), O=c1c(-c2ccc(Cl)cc2)nc2cnc(N3CCOCC3)nc2n1C1CC1, CN[C@@H]1[C@H](O[C@H]2[C@@H](O[C@@H]3[C@@H](O)[C@@H](O)[C@@H](N=C(N)N)[C@@H](O)[C@@H]3N=C(N)N)O[C@@H](C)[C@]2(O)CO)O[C@H](CO)[C@@H](O)[C@@H]1O, Cc1cc(NC(=O)Nc2ccc(F)cc2)no1, O=C(Nc1ccccc1)[C@@]12C[C@@H]1/C(=N/O)c1ccccc1O2, CN(C)CCNC(=O)C(C(=O)c1ccc(F)cc1)n1ccccc1=O (configuration not stated), COc1ccc(S(=O)(=O)N2CCC(N3CCCCC3)CC2)cc1, CCOC(=O)c1c(NC(=O)/C=C/c2ccc3c(c2)OCO3)sc(C)c1C, Cn1c(=O)n(-c2ccc(Cl)cc2)c(=O)c2c3c(sc21)COC(C)(C)C3, CCCCCNCc1cccc(Br)c1, O=C1c2cccnc2C(O)N1C1CCCCC1 (configuration not stated), CS(=O)(=O)N1CCN(c2ccc(C(=O)NC3C4CC5CC(C4)CC3C5)cc2[N+](=O)[O-])CC1 (configuration not stated), Cc1cccc(-n2cccc2)c1C#N, CCCS(=O)(=O)N1CCCC(C(=O)N2CCOCC2)C1 (configuration not stated), Cc1cc(C)cc(Oc2nn[nH]n2)c1, CSc1nc(Cl)cc(N(CCO)CCO)n1, CCCCNC(=O)C(=O)c1ccccc1NC(C)=O, O=C(/C=C/c1cccc([N+](=O)[O-])c1)NCCN1CCOCC1, Cc1c(NC(=O)CN2CCN(c3ccccc3)CC2)c(=O)n(-c2ccccc2)n1C, CCC1(C)Nc2ccccc2C(=O)N1O (configuration not stated), CC1=C(C#N)C(NC(=O)C2CCCCC2)(C(F)(F)F)C(=O)N1 (configuration not stated), CC(=O)Nc1sc2c(c1CN1CCN(C)CC1)CCCC2, CSc1nsc(SCc2ccc(Cl)cc2)n1, Cc1cccc(C)c1NC(=O)C[N+](C)(C)C, CC(=O)N1CCC2(CC1)CCN(C(=O)Nc1cccc(F)c1)CC2, Cc1cc(C)nc(NS(=O)(=O)c2ccc(N)cc2)n1, Nc1cc(-c2nn[nH]n2)ccc1F, COc1cc(C2C(C(=O)c3ccc(C)o3)=C(O)C(=O)N2CCc2ccccc2)ccc1O (configuration not stated), O=c1c(Oc2ccccc2Br)c(C(F)(F)F)oc2c(CN3CCCC3)c(O)ccc12, O=c1cnc2cnc(Oc3cccc(Cl)c3)nc2n1C1CC1, CC(=O)/C=C/c1ccc2ccccc2n1, N[C@@H](Cc1ccc(O)c(O)c1)C(=O)O, O=C(O)c1ccccc1OP(=O)(O)O, COc1cc(CC(=O)OC2CCOC2=O)cc(OC)c1OC (configuration not stated)

AC50, active:
CC(=O)NCCNc1nc(-c2cccc(NS(C)(=O)=O)c2)nc2ccccc12 15.8 µM, Cc1nc(S(=O)(=O)NC2CCCCC2)c(C#N)c(C)c1Cl 7.94 µM, C/C(CCN1CCc2nc(-c3ccccc3)c(-c3ccccc3)cc2C1)=N\OC[C@@H](O)COCc1ccco1 3.16 µM, Cc1cccc(C)c1NC(=O)CSc1nc(C)c(CC(=O)c2ccc(Br)cc2)c(C)c1C#N 5.01 µM, CC(C)CC(C(=O)NCC1CCCO1)N(C(=O)Cn1nnc(-c2ccc(F)cc2)n1)c1ccccc1F (configuration not stated) 14.1 µM, CCc1ccc(C(=O)COC(=O)C(Cc2ccccc2)NC(=O)C2CCC(C)CC2)cc1 (configuration not stated) 3.55 µM, O=c1c(-c2cc(F)cc(F)c2)nc2cnc(N3CCNCC3)nc2n1Cc1cccs1 10 µM, COc1ccc(Cl)cc1N=Nc1ncc[nH]1 10 µM, COc1ccccc1CNc1ncnc2ccc(-c3cccc(C#N)c3)cc12 7.94 µM, CCS(=O)(=O)N1CCC[C@H]2CN3CCc4cc(OC)ccc4[C@@H]3C[C@@H]21 5.01 µM, O=C(Nc1cccc(F)c1)N1CCCC2(CCN(C(=O)c3cc(C(F)(F)F)cc(C(F)(F)F)c3)CC2)C1 12.6 µM, COCC(C)n1c(C)cc(C(=O)CSc2nnc(Nc3ccccc3F)s2)c1C (configuration not stated) 1.58 µM, COc1cccc(N(C(=O)Cn2nnc(-c3ccc(C)cc3)n2)C(C(=O)NC(C)(C)C)c2c[nH]c3ccccc23)c1 (configuration not stated) 2.82 µM, O=C(Nc1cccc(Br)c1)/C(=C\c1cccnc1)NC(=O)c1ccco1 0.501 µM, O=C(c1cc(C(F)(F)F)cc(C(F)(F)F)c1)N1CCC[C@@]2(CCN(Cc3ccncc3)C2)C1 0.501 µM, O=S(=O)(N/N=C/c1ccc2c(c1)OCCO2)c1ccc(Cl)cc1 14.1 µM, Cc1ccc(C2C(=O)N(C3CCCC3)CC(=O)N2CC2COc3ccccc3O2)cc1 (configuration not stated) 3.98 µM, COc1ccccc1CNc1ccnc(-c2ccc3c(c2)OCO3)n1 1.58 µM, Cn1cccc1C(=O)N1CCC[C@@]2(CCN(Cc3ccc(C#N)cc3)C2)C1 12.6 µM, CCCC/C=C/C(NC(=O)c1cccs1)c1ccccc1 (configuration not stated) 12.6 µM, COc1ccc(O[C@H]2C=C[C@@H](c3ccccc3)O[C@H]2COC(=O)CC/C(C)=N\O[C@@H](C)CN2CCCc3nc(C)c(C)cc32)cc1 3.16 µM, COc1cccc(N2C(=O)C(CC(=O)Nc3ccccc3)N(C3CCCCC3)C2=O)c1 (configuration not stated) 5.01 µM, Cc1ccccc1Cn1nc(C)c(NC(=O)c2sc3ccccc3c2Cl)c1C 11.2 µM, COCCn1c(=O)c(C)nc2cnc(Nc3cccc(OC)c3)nc21 15.8 µM, CCN(CC)S(=O)(=O)c1ccc(OC)c(NC(=O)c2cc([N+](=O)[O-])ccc2Cl)c1 12.6 µM, O=C(c1ccc2c(=O)n(Cc3ccco3)c(=S)[nH]c2c1)N1CCN(c2ccccc2)CC1 6.31 µM, c1ccc(C[C@@H](Nc2cccnc2)c2ccccc2)cc1 3.16 µM, COc1ccc2nc(C)cc(SCC(=O)Nc3c(C)cc(C)cc3C)c2c1 2.51 µM, Cc1cnc(CNc2ncncc2-c2ccoc2)cn1 2 µM, CCN(CCCNC(=O)CC(C(=O)N1CCc2ccccc21)n1ccnc1)c1ccccc1 (configuration not stated) 0.794 µM, O=C(/C=C/c1cccnc1)c1ccc(NC(=O)c2cccc(Br)c2)cc1 2.24 µM, Cc1ccccc1N1CCN(S(=O)(=O)C[C@@]23CC[C@H](C[C@H]2NC(=O)[C@@H](N)CCS(C)(=O)=O)C3(C)C)CC1 3.16 µM, Cc1cc(NC(=O)Nc2ccc(N(C)C)cc2)c2cc(F)cc(F)c2n1 6.31 µM, COc1ccc(CNc2ccnc(-c3c(C)noc3C)n2)c(OC)c1 2.51 µM, COc1ccccc1COC(=O)Nc1c(C)nn(C)c1Cl 15.8 µM, CN(Cc1ccco1)c1cc(-c2ccc3c(c2)OCO3)ncn1 3.98 µM, O=c1oc2cc(Oc3c([N+](=O)[O-])cc(C(F)(F)F)cc3[N+](=O)[O-])ccc2c2c1CCCC2 14.1 µM, COc1ncc2ncc(=O)n(Cc3ccc(F)cc3)c2n1 10 µM, Nc1ccc(N(c2ccccc2)c2ccc(N)cc2)cc1 1.78 µM, O=C(COc1ccc(-c2ccccc2)cc1)N/N=C/c1ccccc1Br 14.1 µM, COc1ccc(S(=O)(=O)NCc2ccc(C(=O)N3CCN(c4ccccn4)CC3)cc2)cc1 15.8 µM, CCCCN(C)CCCNC(=O)CS(=O)Cc1nc(-c2ccc(OC)c(OC)c2)oc1C (configuration not stated) 14.1 µM

activity, negative = inhibition, inactive:
Cn1cccc1CC(=O)N/N=C\c1cccs1 3.8% [at 2.29 µM], COc1cc(C)cc2c(-c3c(O)cc(O)c4c3C[C@H](C)N[C@@H]4C)cc(-c3cc(-c4c(O)cc(O)c5c4C[C@H](C)N[C@@H]5C)c4cc(C)cc(OC)c4c3O)c(O)c12 -3.16% [at 11.4 µM], CC1(C)Cc2ccccc2C(N/N=C/c2cccc(F)c2)=N1 14.5% [at 2.29 µM], CC(/C=N/NC(=O)Cc1cccs1)=C\c1ccco1 1.99% [at 2.29 µM], NC(=O)NC(=O)[C@H]1CCCC[C@@H]1C(=O)O 2.92% [at 11.4 µM], CCOC(=O)N/N=C1/C[C@@H](O)[C@@H](O)[C@@H]2[C@@H]3C(=O)N(c4cccc(Oc5ccccc5)c4)C(=O)[C@H]3CC[C@H]12 -29.2% [at 11.4 µM], Cc1ccc(-c2nn(-c3ccccc3)cc2/C=N/NS(=O)(=O)c2ccccc2)cc1 -20.9% [at 2.29 µM], O=C(NCCc1cccs1)C1CC(c2c(Cl)cccc2Cl)=NO1 (configuration not stated) -24.1% [at 2.29 µM], CC(=O)N1N=C(c2cccc([N+](=O)[O-])c2)OC1c1ccc(Cl)cc1Cl (configuration not stated) 11.9% [at 2.29 µM], NS(=O)(=O)c1cc(C(=O)O)c(Cl)c([N+](=O)[O-])c1Cl -5.24% [at 11.4 µM], COc1cccc(C(=O)Nc2ccc(NC(=O)c3ccco3)cn2)c1 -4.16% [at 2.29 µM], O=C(O)c1cscc1Cc1cccs1 17.7% [at 11.4 µM], OC[C@@H]1O[C@@H](O)[C@H](N=Cc2ccc3c(c2)OCO3)[C@@H](O)[C@@H]1O -4.87% [at 11.4 µM], Cn1c(=S)c2[nH]c(SCCCc3ccccc3)nc2n(C)c1=O -26.2% [at 11.4 µM], CCc1cc2c(nc1CC)CCN(CC/C(C)=N/O[C@@H]1O[C@H](COC(C)=O)[C@H](OC(C)=O)[C@H](OC(C)=O)[C@H]1OC(C)=O)C2 -28.1% [at 11.4 µM], CCOC(=O)c1cncc(C(=O)O)c1 1.77% [at 2.29 µM], CC1(C)O[C@H]2[C@@H](O1)[C@@H](On1nnc3ccc(Cl)cc31)O[C@@H]2[C@@H]1COC(C)(C)O1 -24.7% [at 11.4 µM], O=C(O)CCC(=O)c1ccc2ccc3cccc4ccc1c2c34 -10.9% [at 11.4 µM]
